A selection: hits, their analogues and other compounds. The true share with any hit is near 3%.
TRAIL sens C8: caspase-8 TRAIL sensitization; inhibition (viability loss, TRAIL sensitization), % at 10 µM; AID 624354; NB7+C8 cells + TRAIL, ATPlite viability luminescence; 360,000 tested, 1% active;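 active means compounds causing at least 50% loss of cell viability in the single-dose screen, relative to plate controls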
PPC-1+TRAIL kill: compounds killing PPC-1 cancer cells with TRAIL present (potentiator screen, no TRAIL-free arm); PPC-1 cells + TRAIL, ATPLite viability luminescence; AID 1443; 220,000 tested, 0.41% active; cell killing (% activity), % at 4 µM or 5 µM;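 active means cell killing above 50% in the first pass at 4 µM, then a duplicate retest at 5 µM averaging 50% or more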;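 further: plate controls were cells with TRAIL plus DMSO for no effect and medium-only wells lacking cells for full effect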
SENP6 inh: inhibitors of human SENP6 protease | 330,000 tested, 1.8% active | inhibition, % at 10 µM | Recombinant SENP6 catalytic domain, aminoluciferin luminescence;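 active means inhibition above about 50% at the single tested dose, limit read from the data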;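 further: plate controls were DMSO wells with enzyme for no effect and DMSO wells lacking enzyme for full effect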
Target sequence (Q9GZR1 628-1112 limits assumed): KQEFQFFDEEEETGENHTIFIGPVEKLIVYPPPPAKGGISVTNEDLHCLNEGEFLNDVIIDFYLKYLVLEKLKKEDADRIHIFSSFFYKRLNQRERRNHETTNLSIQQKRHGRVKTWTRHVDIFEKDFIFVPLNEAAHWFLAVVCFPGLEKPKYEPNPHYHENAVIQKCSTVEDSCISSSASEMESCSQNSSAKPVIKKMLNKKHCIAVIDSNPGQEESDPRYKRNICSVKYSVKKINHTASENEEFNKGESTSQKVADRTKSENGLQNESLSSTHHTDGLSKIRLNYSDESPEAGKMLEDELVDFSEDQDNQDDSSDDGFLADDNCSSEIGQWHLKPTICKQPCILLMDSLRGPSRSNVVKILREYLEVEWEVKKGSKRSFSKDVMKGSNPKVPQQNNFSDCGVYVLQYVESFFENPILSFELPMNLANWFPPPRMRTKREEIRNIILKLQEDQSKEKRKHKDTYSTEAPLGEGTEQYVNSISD
SENP8 block-1: inhibitors of human SENP8 protease. recombinant SENP8, Nedd8 substrate fluorescence. inhibition, % at 20 µM. 360,000 tested, 0.64% active. AID 602440; in the data active means inhibition mostly above about 40%, no sharp cut-off; inactive means mostly below about 27%
SENP8 block-2: blocks the human protease SENP8. Q96LD8. purified SENP8, Z-RLRGG-aminoluciferin cleavage, luminescence. inhibition, % at 10 µM. 330,000 tested, 1.2% active. AID 2540; in the data active means inhibition above about 50%
SENP7 block: SENP7 protease inhibition. recombinant SENP7, Z-RLRGG-aminoluciferin luminescence, 40 min. inhibition, % at 5 µM. 330,000 tested, 1.5% active. AID 434973;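 active means inhibition above about 50% at the single test dose, limit read from the data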;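 further: plate controls were DMSO with enzyme for no effect and no enzyme buffer wells for full effect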
* = called active by the depositor; x = no result shown.

SMILES	TRAIL sens C8	PPC-1+TRAIL kill	SENP6 inh	SENP8 block-1	SENP8 block-2	SENP7 block
O=[N+]([O-])c1cccc(-c2ccc(C(=S)N3CCOCC3)o2)c1	37	28	16	24	-2	-5
CCOc1ccc(NC(=O)c2ccco2)cc1	55*	48	19	8	-14	4
COc1ccc(Cc2c(C)nc(N)nc2Cl)cc1	-5	7	8	16	-1	14
Clc1cc(Cl)c2nc(N3CCOCC3)sc2c1	5	-10	-39	1	14	25
O=[N+]([O-])c1ccccc1-c1cc(-c2ccccc2O)n[nH]1	10	39	61*	10	36	14
Cc1cccc2sc(NNC(=O)c3cc(=O)c4ccccc4o3)nc12	17	32	98*	12	96*	89*
COc1ccc(C(=O)OCC(=O)N2CCN(S(=O)(=O)c3ccc(C)cc3)CC2)cc1[N+](=O)[O-]	8	x	x	12	x	x
COc1n[nH]c(C(=O)Nc2nc3ccccc3s2)c1[N+](=O)[O-]	3	15	96*	16	91*	92*
Cc1ccnn1CC(=O)N/N=C/c1ccc([N+](=O)[O-])s1	13	14	51*	23	29	22
O=c1[nH]c(-c2ccccc2)ncc1OCc1ccccc1	12	x	x	5	x	x
CC1CCCN(C2=C(NS(=O)(=O)c3ccc(Cl)cc3)C(=O)c3ccccc3C2=O)C1 (configuration not stated)	-1	26	32	60*	12	12
CC(=NNc1ccc([N+](=O)[O-])cn1)c1ccc(N)cc1	-9	x	x	58*	x	x
NC(=O)c1c(NC(=O)c2ccc([N+](=O)[O-])o2)sc2c1CCCC2	-28	x	-15	-76	-10	-4
CCOc1ccc(NC2=CC(=O)CCC2)cc1	0	x	-3	21	-8	-2
O=C(CC1NCCN(Cc2ccccc2)C1=O)Nc1ccccc1 (configuration not stated)	-25	0	-12	12	-1	2
COCC(=O)Nc1c(C(=O)Nc2ccc3c(c2)OCO3)oc2ccccc12	12	x	-11	-26	-10	-13
Cc1ccc2[nH]c3c(c2c1)CN(C(=O)CN1CCCCC1)CC3	x	25	2	x	-11	-9
CC(C#N)(CCc1ccccn1)CCc1ccccn1	1	x	x	-1	x	x
Cc1cc2nc3ccc(N(C)C)cc3nc2cc1N	52*	x	51*	81*	50	16
O=C(c1cc2ccccc2s1)N1CCOCC1	7	6	-1	26	4	0
O=C(Nc1cccc(S(=O)(=O)C(F)F)c1)c1ccc(S(=O)(=O)N2CCCC2)cc1	-6	-11	-20	10	-3	0
Cc1cccc(C(=O)NCC(=O)OCC(=O)N2CCc3ccccc32)c1	-6	-6	-15	11	-12	-9
Cn1c2c(sc1=O)CCC2	5	x	x	3	x	x
Cc1ccc(-n2sc3ccccc3c2=O)cc1	-9	24	94*	14	86*	77*
O=C1c2c(O)ccc(O)c2C(=O)c2c(NCCNCCO)ccc(NCCNCCO)c21	82*	x	13	51*	17	15
CCNc1nc(NOC)nc(OCC#N)n1	-5	17	5	15	3	15
COc1ccc(CCNS(=O)(=O)CCNC(=O)c2ccc3c(c2)OCO3)cc1	-21	x	-11	6	-8	-8
C#Cc1ccccc1OCCCN1CCC(C(O)(c2ccccc2)c2ccccc2)CC1	93*	x	x	11	x	x
COc1cccc2sc3cc(NCc4ccc(C)o4)ccc3c(=O)c12	11	x	30	-466	42	58*

Source: PubChem
